According to PubChem BioAssay AID1457 (National Center for Advancing Translational Sciences (NCATS), 2008):
The campaign covered roughly 210,000 compounds. About 730 (0.35%) were called active. Another 1% or so got no clear call; they are omitted. Calls follow the shape of the dose curve; as a rule, active = well fitted inhibition curve with a large enough effect; inconclusive = small, poorly fitted or top-dose-only effect; inactive = no such curve, though single readings can be large or run the other way. The full list was thinned out, with actives kept by preference.

Assay: qHTS Assay for Identifying the Cell-Membrane Permeable IMPase Inhibitors: Potentiation with Lithium;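 also: IP1 builds up when IMPase is blocked and the TR-FRET signal falls; nearly all actives have a fitted effect of over 50% in size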;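 as to activity, negative = IMPase inhibition: plate controls were basal vehicle for no effect and high inhibitor control for full effect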
Settings: CHO-M1 cells, IP1 TR-FRET (IP-One), carbachol + lithium; series mostly up to 59.4 µM; activity, negative = IMPase inhibition: at the top concentration
From the text: NIH Chemical Genomics Center [NCGC]
NIH Molecular Libraries Probe Production centers Network [MLPCN]
Assay Submitter (PI): Wei Zheng
Lithium has been widely used for the treatment of bipolar disorder. But lithium has a narrow therapeutic index and it can cause side effects such as thirst, weight gain, tremor, polyuria and memory problems. Although the mechanism for lithium action in treatment of bipolar disorder is still not fully understood, inhibition of inositol monophosphatase (IMPase) and the subsequent depletion of the inositol pool in living cells have been implicated as the primary therapeutic benefit of lithium therapy. Therefore, a selective IMPase inhibitor with reduced side effects might be a good drug candidate to replace lithium for the treatment of bipolar disorder. Several IMPase inhibitors have been discovered previously. However, they are not suitable for therapeutic use because of their poor cell membrane penetrability or oral bioavailability; the development of new cell-permeable IMPase inhibitors is needed.
IMPase catalyzes the hydrolysis of inositol-1-phosphate (IP1) to release free inositol. Binding of an agonist to a Gq coupled GPCR results in the activation of PLC, which hydrolyzes the PIP2 to form inositol-1,4,5-trisphosphate (IP3) and diacyl glycerol (DAG). While DAG activates protein kinase C (PKC), IP3 triggers the elevation of intracellular free Ca2+. The IP3 is very rapidly inactivated by hydrolysis to IP2, IP1 and then inositol by a series of enzymes including IMPase. Free inositols are used for synthesis of PI and thus start another inositol cycle.
To identify new cell-permeable IMPase inhibitors, we developed a cell-based IMPase assay in which the cytosolic IP1 is measured by a time-resolved fluorescence resonance energy transfer (TR-FRET) assay. In this assay, an IP1 specific antibody is used to detect the labeled IP1 tracer. When the cell lysate contains the elevated IP1 due to the inhibition of IMPase, the TR-FRET between the labeled antibody and IP1 tracer is disrupted resulting in a reduction in the total signal. Since the TR-FRET is used, this cell-based assay is a homogenous assay without cell wash and medium change that is suitable for assay miniaturization and HTS. In this particular assay, a small amount of lithium is added to potentiate the response of weak activators.
NCGC Assay Protocol Summary:
A Chinese hamster ovary (CHO) cell line stably expressing the M1 receptor (CHO-M1) was obtained from ATCC and maintained in F-12 Kaighn's media (Invitrogen, Carlsbad, CA) supplemented with 10 % FBS, 100 units/ml penicillin, 100 ug/ml streptomycin and 250 ug/ml geneticin at 37C, 5% CO2 in a humidified atmosphere. Before the assay, aliquots of cells were frozen and stored at -135C. The assay was performed in 1536-well format. Data are reported for both the ratio of the two emission wavelengths, and also for the component 'donor' channel, Em2=620. […] AC50 values were determined from concentration-response data modeled with the standard Hill equation.
(1) Frozen CHO-M1 cells were thaw, washed once with fresh media and resuspended in F12K media containing 10% FBS, 100 units/ml penicillin and 100 ug/ml streptomycin. Cells were plated at 4ul/well (2000 cells) in white, tissue culture treated 1536-well plates, and then cultured at 37C, 5 % CO2 for 16 to 30 hours.
(2) Add 23 nl/well of compound in DMSO solution. The final titration for each compound was between 0.6 nM and 46 uM.
(4) Incubation at 37C, 5 % CO2 for 30 min.
(5) Add 1 ul/well of d2-conjugated IP1 (d2-IP1) and 1 ul/well of Eu+ cryptate conjugated anti-IP1 antibody (Eu+-Ab) prepared in the cell lysis buffer, both from the IP-One kit (Cisbio, MA).
(6) Incubate at room temperature for 10 minutes.
(7) Detect the assay plate (Ex = 320, Em1 =665 and Em2 620) in a ViewLux plate reader.
Potency is read from the fitted curve at half-maximal effect.

activity, negative = IMPase inhibition, inactive:
COC(=O)C1=C(C(=O)OC)[C@@H]2N(Cc3ccccc3)c3ccccc3[C@@]23C[C@@H](C(=O)OC)N(S(=O)(=O)c2ccc(C(F)(F)F)cc2)C3=N1 9.75%
C=C(C(C)=O)C(O)c1ccc([N+](=O)[O-])cc1 (configuration not stated) 39.2%
S=C(NCCCc1cnc[nH]1)NCCCN(Cc1ccc(Cl)c(Cl)c1)c1ccc(Br)cn1 2.14%
CC(C)(Oc1ccc(C2CC2(Cl)Cl)cc1)C(=O)O (configuration not stated) 8.64%
O=C(NCc1ccccn1)c1cc(Br)ccc1Cl 5.27%
O=C(COC(=O)Cn1cnc2ccccc21)Nc1cccc2c1C(=O)c1ccccc1C2=O 16.9%
CC(=O)/C(C)=N/O -3.22%
C=C1O[C@@](CO)(n2cnc3c(N)ncnc32)[C@H](O)[C@@H]1O -2.98%
C=CCN(CC=C)S(=O)(=O)c1ccc(C(=O)Nc2nc3c(s2)CCc2ccccc2-3)cc1 6.49%
CC/C=C\C/C=C\C/C=C\C/C=C\C/C=C\C/C=C\CCC(=O)NCCc1ccc(O)c(O)c1 14.2%
CCN1C(=O)N[C@@H](c2ccccc2)C(C(=O)OC)=C1C -7.94%
COc1cccc(Cn2c(=O)c(-c3cc(F)cc(F)c3)nc3cnc(OC)nc32)c1 0.937%
CC1=C(/C=C/C(C)=C/C=C/C(C)=C/C=C/C=C(C)/C=C/C=C(C)/C=C/C(=O)[C@]2(C)C[C@@H](O)CC2(C)C)C(C)(C)C[C@H](O)C1 -2.06%
CCCC(=O)n1nc(-c2ccccc2)nc1N 1.74%
C[C@H]1Cc2c(COc3ccccc3)nc3c(c2CO1)CN(C(=O)NCc1ccco1)CC3 -2.19%
Brc1ccc(C2=NCCC(c3ccccc3)O2)cc1 (configuration not stated) 4.94%
COc1cccc(Cn2c(=O)c(C)nc3cnc(Oc4ccccc4)nc32)c1 18.7%
COC(=O)CC1c2ccccc2C(Cc2ccc(OC)cc2)=C(C)N1C(=O)OC (configuration not stated) 3.73%
CSc1ncnc2sc(C)c(C)c12 1.83%
Cc1csc(-c2coc3cc(O[C@@H]4O[C@H](CO)[C@@H](O)[C@@H](O)[C@H]4O)ccc3c2=O)n1 7.9%
COC(=O)N1C(/C=C/C=C/c2ccc(OC)cc2)=Cc2ccccc2C1CC(C)=O (configuration not stated) 5.89%
C[C@@H]1C(c2ccc(F)cc2)=NN(c2ccc(Br)cc2)[C@H]1C(=O)N1CCOC1=O 0.815%
COc1ccc(-c2c(C)cc3oc(=O)cc(-c4ccccc4)c3c2C)cc1OC 16.6%
COC(=O)CSc1nc(C2CC2)nc2ccccc12 3.22% [at 38.3 µM]
O=C(c1ccco1)N1CCC2(CC1)CN(c1ncccn1)C2 -29.1%
COc1cccc([C@@H]2Oc3ccc(Br)cc3C(=O)[C@H]2OC(=O)NCCc2ccc(OC)c(OC)c2)c1 10.1%
Cc1cn(C2OC[C@@H](O)[C@@H]2CO)c(=O)[nH]c1=O (some centres not stated) 31%
Cn1c(-c2ccco2)nc2cc3ccccc3cc21 -7.17% [at 38.3 µM]
COc1cccc(C2/C(=C(/O)c3ccncc3)C(=O)C(=O)N2CCCN(C)C)c1 (configuration not stated) 2.53% [at 38.3 µM]
CCCCC/C=C\C/C=C\C/C=C\CCCCCCC(N)=O 7.82%
CC(C)[C@@H]1NC(=O)[C@H](Cc2ccccc2)NC(=O)[C@@H](CC(=O)O)NC(=O)CNC(=O)[C@H](CCCNC(=N)N)NC1=O 7.05%
CCOC(=O)C1=NO[C@@]2(C=C(Br)C(=O)[C@H]3O[C@H]32)C1 15.8%
COc1ccc(-c2nc3c(c4c2C[C@H](c2ccccc2)OC4)CN(S(=O)(=O)c2c(C)noc2C)CC3)c(C)c1 2.36%
COc1cc(OC)c2c(c1)OC(=O)CC2c1cc(OC)c(OC)c(OC)c1 (configuration not stated) 23.6%
C=C(C)C(=O)c1ccc(F)cc1 17.7%
C=CC1=C2C=C(C3CC3)N(CC(C)C)C=C2C(=O)C(C)(OC(=O)c2ccco2)C1=O (configuration not stated) 7.37%
CSc1ccc(C#N)cc1NC(=O)c1cccc(Cl)c1 -4.13% [at 38.3 µM]
CC(C)=CCN1CCC2(CCc3ccccc32)CC1 -23.8%
NCCC(=O)c1ccccc1N -1.61%

Potency, inactive:
COC(=O)CCCC1=CC2=CC(=O)C(C)(OC(=O)c3cccs3)C(=O)C2=CN1c1cccc(C#N)c1 (configuration not stated)
COCCN1C(=O)N[C@@H](CCc2ccccc2)[C@H](C(C)=O)[C@H]1C

Potency, active:
S=c1nccc(-c2cc(Cl)sc2Cl)[nH]1 11.2 µM
N#Cc1ccccc1NC(=O)c1cccc(COc2ccc(Cl)cc2Cl)c1 8.91 µM
CCN(CC)C(=O)c1sc2nc(-c3ccccc3)ccc2c1N 10 µM
Cc1nnc(NC(=O)CSc2nc(C3CCCCC3)nc3ccccc23)s1 6.31 µM
O=C(COC(=O)c1cccc(Br)c1)Nc1cccc2c1C(=O)c1ccccc1C2=O 11.2 µM
COCCCN1C(=O)C(=O)/C(=C(/O)c2ccc3c(c2)CC(C)O3)C1c1cccnc1 (configuration not stated) 8.91 µM
